The full list was thinned out, with hits kept by preference.
Shiga inhibitor – blocks Shiga toxin action in Vero cells. Vero cells, Shiga toxin protein synthesis inhibition reporter. inhibition, % at 38.7 µM. 290,000 tested, 9.2% active. AID 2315; in the data active = inhibition mostly above about 28%, no sharp cut-off; inactive = mostly below about 43%
RE007 growth inh – less growth of the S. pombe RE007 Vpr strain. Potency, µM (highest dose often 92.2 µM), hits mostly inhibitors. 360,000 tested, 0.21% active. S. pombe RE007 Vpr strain, BacTiter-Glo ATP luminescence, 24 h. AID 651644; active = well fitted falling curve with a large enough effect; inconclusive = small, poorly fitted or top-dose-only effect; inactive = no such curve, though single readings can be large or run the other way; note: nearly all actives have a fitted effect of over 50% in size
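Fission yeast strain RE007, carrying one chromosomally integrated HIV-1 vpr copy, was seeded at OD 0.01 in PMG+AL medium with 23 nL pinned compound. After 24 h at 30 °C and 99% humidity, viability was read by BacTiter-Glo luminescence.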
TbPYK inhibitor – blocks Trypanosoma brucei pyruvate kinase; AID 624173; Q57TT1; Potency, µM (doses to about 76.8 µM), most hits filed as inhibitors; TbPYK enzyme, Kinase-Glo Plus ATP luminescence, 45 min; 410,000 tested, 0.12% active; note: nearly all actives have a fitted effect of over 50% in size
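Luminescence from Kinase-Glo Plus, added after a 45-minute room-temperature reaction, served as the end-point read-out. The enzyme and substrate were preincubated with compound before ADP (130 uM final) initiated turnover. Concentration-effect curves came from normalized qHTS data.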
LmPK inh – inhibitors of Leishmania mexicana pyruvate kinase; Q27686; purified LmPK, Kinase-Glo ATP luminescence, 1 h; Potency, µM (top dose mostly 57.5 µM), hits mostly inhibitors; 290,000 tested, 0.37% active; AID 1721
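Purified LmPK (0.1 nM) with 0.5 mM PEP and 0.1 mM ADP in imidazole buffer pH 7.2 with MgCl2/KCl, 1 h at room temperature. ATP formed was read by luciferase luminescence and normalized to no-enzyme and uninhibited controls.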
FBPA Giardia inh – inhibitors of Giardia lamblia fructose-1,6-bisphosphate aldolase. A8B2U2. purified Giardia FBPA. Potency, µM (highest dose often 59.6 µM), actives largely listed as inhibitors. 290,000 tested, 0.71% active; note: nearly all actives have a fitted effect of over 55% in size
Target sequence (A8B2U2 whole entry, looked up): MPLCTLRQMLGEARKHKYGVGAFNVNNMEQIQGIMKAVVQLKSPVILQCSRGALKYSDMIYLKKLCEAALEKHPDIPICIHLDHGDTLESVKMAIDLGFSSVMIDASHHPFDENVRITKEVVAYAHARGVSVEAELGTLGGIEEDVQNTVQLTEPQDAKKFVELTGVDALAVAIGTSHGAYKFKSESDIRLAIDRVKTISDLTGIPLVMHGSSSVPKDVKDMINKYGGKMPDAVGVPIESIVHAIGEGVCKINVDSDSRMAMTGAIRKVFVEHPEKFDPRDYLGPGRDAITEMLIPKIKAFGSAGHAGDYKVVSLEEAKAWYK
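Giardia FBPA (40 nM reagent) was preincubated 10 min at RT with compound (up to 57.5 uM final), then substrate plus GAPDH/TPI/NAD/arsenate coupling system with diaphorase/resazurin was added; resorufin fluorescence (525/598 nm) was read after 20 min.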
CHX counter – counter-screen for Shiga toxin inhibitors: cycloheximide protein synthesis inhibition; cell reporter, cycloheximide protein synthesis inhibition counterscreen; max response, %; 300,000 tested, 12% active; AID 2314; in the data active = max response mostly above about 13%, no sharp cut-off; inactive = mostly below about 14%; note: read at 38.3 µM for the half of the compounds with a filed dose
Numbers stand for hits; i = inactive; ? = inconclusive; nt = not tested or not shown; + = active, no number; [ ] = remark or other dose. Unless noted, calls come from the whole dose curve; as a rule, active = well fitted curve in the direction sought with a large enough effect; inconclusive = small, poorly fitted or top-dose-only effect, or another doubt; inactive = no such curve, though single readings can be large; an effect the other way counts as inactive or inconclusive.

SMILES	Shiga inhibitor	RE007 growth inh	TbPYK inhibitor	LmPK inh	FBPA Giardia inh	CHX counter
CCSc1ccc(-c2cc(NC=O)c3ncc(-c4cccc(C(=O)NCCN(C)C)c4)n3c2)cc1	nt	i[18.4 µM]	i	nt	nt	nt
COc1ccc(CCNC(=O)CCc2c(C)c3cc4c(C)c(C)oc4cc3oc2=O)cc1	nt	nt	i	nt	nt	nt
COc1ccccc1/C=C/c1nc2ccc(OC(C)=O)cc2c(=O)o1	i	i	i	i	i	i
CC(=O)Nc1ccc(C(=O)OCC(=O)NC2CCCCCC2)cc1	nt	i	i	nt	nt	nt
CC(C)(C)c1cc(NCCCn2ccnc2)n2ncc(-c3ccccc3)c2n1	67	i	i	i	i	37
O=C(Nc1ccc2nc3n(c(=O)c2c1)CCCCC3)c1ccccc1[N+](=O)[O-]	i	i	i	i	nt	i
C=CC[C@H](CC(=O)N(CCO)Cc1ccccc1)C(=O)N[C@H](COC(=O)[C@@H](CC=C)Cc1ccc(F)cc1)Cc1ccccc1	nt	i	i	nt	nt	nt
Cc1cccc(COc2ccc(/C=N/NC(=O)c3nnn(-c4nonc4N)c3COc3ccc(F)cc3)cc2)c1	i	i	i	i	i	16
CC1=C(C(=O)N(C(C)C)C(C)C)CC(CC(=O)NC(c2ccccc2)c2ccccc2)C(=O)N1CCCN1CCCC1=O (configuration not stated)	nt	i	i	nt	nt	nt
Cc1ccc(O)c(N=Cc2cc(Cc3ccccc3)cc([N+](=O)[O-])c2O)c1	i	i	i	i	?	i
Clc1ccc(Cc2ccc(Cl)nn2)c(Cl)c1	i	i	i	i	i	i
CC[C@@H](C)[C@@H](CO)NC(=O)[C@H]1O[C@@H](n2cnc3c(N)ncnc32)[C@H](O)[C@@H]1O	nt	i	i	nt	nt	nt
CN(C)c1ccc(/C=C/c2cccc[n+]2[O-])cc1	59	i	i	i	i	33
Cc1nc2cc(NC(=O)NC(C)(C)C)ccc2n1C	i	i	i	i	i	17.9
CC(/C=C/c1ccccc1)=N/NC(=O)c1nc2nc(C)cc(C)n2n1	i	i	i	i	i	i
CC(C)(C)c1ccc(/C=N/NC(=S)Nc2cccnc2)cc1	i	nt	nt	i	i	16
C/C(N)=C(/C#N)C(=O)CSc1ncnc2ccccc12	i	i	i	i	i	i
CCN(CC)CCN(C(=O)c1ccc2c(c1)CCCC2)c1nc2ccc(F)cc2s1	i	i	i	i[11.5 µM]	i	i
CC1CCCN(c2ccc(C(=O)NCc3cccs3)cn2)C1 (configuration not stated)	+	i	i	i	i	45
CCN(CC)CC(O)Cn1c(-c2cccc(Cl)c2)nc2cc(C)c(C)cc21 (configuration not stated)	45	i	i	i	i	24
CCOc1ccc(NC(=O)CSc2ncc3c(n2)-c2ccccc2N(Cc2ccccc2C)S3(=O)=O)cc1	nt	nt	i	nt	nt	nt
CC(=O)NCC(=O)N1CCCC(C(=O)c2ccc(-c3ccccc3)c(F)c2)C1 (configuration not stated)	i	i	i	i	i	i
CCC(=O)N1CCN(c2ccc(NC(=O)COc3ccccc3Cl)cc2)CC1	i	i	i	i	i	i
Cc1ccc(C(=O)c2c(C)oc3c2C(=O)C(=O)c2ccccc2-3)cc1	i	25.1µM	i	i	0.629µM	i
COc1ccc(/C=N/Nc2ccc(C(=O)O)cc2)cc1OC	i	i	i	i	i	27
SMILES	Shiga inhibitor	RE007 growth inh	TbPYK inhibitor	LmPK inh	FBPA Giardia inh	CHX counter
CC(=O)Nc1nnc(/C=C/c2cccc([N+](=O)[O-])c2)s1	i	i	i	i	i	i
COc1ccc(OCC(=O)NC2CC(C)(C)NC(C)(C)C2)cc1	i	i	i	i	i	31.3
COc1cccc(NC(=O)Nc2ccc3c(c2)nc(C)n3C)c1	58.3	i	i	?	i	26.1
CCN1C(=O)c2ccc(C(=O)Nc3nccs3)cc2C1=O	31	i	i	i	i	12
CCSc1nnc(NC(=O)c2ccc3c(c2)OCO3)s1	66.6	i	i	i	i	44.9
COc1ccc2nc(Nc3nc(C)c(C(C)=O)s3)sc2c1	108	i	i	i	?	55
CN(Cc1ccccc1)C(=O)c1ccc(NC(=O)C2=CSCCO2)cc1	44	i	i	i	nt	48
COc1ccc(N/N=C/c2c(O)n(-c3cccc(C)c3)c(=O)[nH]c2=O)cc1	i	i	i	i	i	18
C/C(N)=C(/C#N)C(=O)CSc1nnnn1-c1ccc(C)cc1	i	i	i	i	i	36
CCn1c(SCC(N)=O)nnc1-c1ccc2[nH]c(C)c(C)c2c1	i	i	i	i	i	i
C=CCNC(=S)NNC(=O)c1ccccc1OCC	i	i	i	i	i	i
CC(C)(C)CC(=O)NCC(c1ccc2c(c1)OCO2)N1CCOCC1 (configuration not stated)	nt	nt	i	nt	nt	nt
COc1cc(NC(=O)Cc2noc3ccccc23)cc(OC)c1OC	nt	nt	i	nt	nt	nt
C[C@H](NCc1ccccc1)c1ccccc1	i	nt	nt	nt	i	i
O=C(Cn1cc(C(=O)C(F)(F)F)c2ccccc21)NCc1ccco1	i	i	i	i	i	47
O=C(CSc1nnc(-c2ccc(Cl)s2)o1)N1CCOCC1	62.0	nt	nt	i	i	i
CCOC(=O)C1=C[C@@H](C(C)(C)C)N(S(=O)(=O)c2ccc(C)cc2)[C@H]1c1ccc(Cl)c(Cl)c1	nt	i	i	nt	nt	nt
COC(=O)c1sc(NC(=S)NC(=O)c2cccc(C)c2)nc1C	i	i	i	i	i	i
CCOc1ccc(C(=O)Cn2cnc3ccccc3c2=O)cc1	116.9	i	i	i	i	56.6
COc1ccc(-c2cn3c(C)c(C(=O)N4CCCc5ccccc54)sc3n2)cc1	nt	i	i	nt	nt	nt
Cc1ccc(Nc2nc(C(=O)N3CCC(C(=O)NC(C)C)CC3)cs2)cc1	i	i	i	i	i	17
CN(C)c1ncc2nc(-c3ccccc3)c(=O)n(Cc3cccs3)c2n1	nt	nt	nt	nt	i	nt
CCSc1nnc(NC(=O)c2ccccc2)s1	76.3	i	i	i	i	36.9
COCCCNC(=O)/C(C#N)=C1\N=C(NC(=O)c2cccs2)c2ccccc21	i	i	i	i	i	18
O=C(NCCc1ccccn1)/C(=C/c1ccco1)NC(=O)c1ccccc1	49	i	i	i	?	33
O=C(CSc1ncn[nH]1)Nc1nc(-c2ccccc2)ns1	49	i	i	i	i	34
CCOc1ccc(NC(=S)Nc2ccc(Br)cc2Cl)cc1	i	i	i	i	i	i
CNc1nnc(-c2ccncc2)s1	i	i	i	i	i	i

Screens deposited in PubChem by National Center for Advancing Translational Sciences (NCATS).
